{"source": "PubChem BioAssay (NCI)", "note": "The panel holds about 83,000 compounds, 20% with a hit somewhere; the sample as a whole holds those more often.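 Each cell line was grown in a 96-well plate and treated with one concentration of compound for 48 hours. Values below 10 were considered active.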 Values without a mark were called inactive. Calls of active or inactive are those of the source.", "data": [{"tested_on": "EKVX NSCLC", "assay": "NCI-60 one-dose screen, 48 h (100 = growth as untreated, 0 = no growth, -100 = all killed)", "settings": "10 µM", "procedure": "Growth inhibition of the EKVX human Non-Small Cell Lung tumor cell line is measured as a screen for anti-cancer activity. Cells are grown in 96 well plates and exposed to the test compound for 48 hours. Compounds are tested at a single concentration, which is 10^-5 M for most compounds. The reported endpoint is percent growth (GI% or GIPRCNT), where numbers from 0 - 100% represent growth inhibition, and numbers from -100% - 0 represent cell death. For example, a value of 40 represents 60% growth inhibition. A value of 0 means no net growth occurred over the course of the experiment. A value of -40 indicates 40% of cells at the beginning of the experiment died by the end of the experiment. A value of -100 means all cells are dead at the end of the experiment.\nNCI-60 Human Tumor Cell Lines Screen was performed using the standard one-dose NCI protocol, which is described in more detail at https://dtp.cancer.gov/discovery_development/nci-60/default.htm.\nCompounds with GIPRCNT values below 10 were considered active. Activity score was based on GIPRCNT using the following formula: […]\nScore is 0 for GIPRCNT values of 100 or above, 50 for GIPRCNT values of 0, and 100 for GIPRCNT values of -100.", "values": [{"smiles": "CC(=C(c1ccc(OCCN2CCCCCC2)cc1)c1ccc(OCCN2CCCCCC2)cc1)c1ccc(Cl)cc1", "growth": "-89.3% (active)"}, {"smiles": "CC(=O)c1ccc(NC(=O)NCn2c(=O)[nH]c3ccccc3c2=O)cc1", "growth": "92.5%"}, {"smiles": "CC(=O)Nc1ccc(-c2cn(-c3cccc(C(=O)Nc4ccc(Cl)c(C(F)(F)F)c4)c3)nn2)cn1", "growth": "-30.2% (active)"}, {"smiles": "C=C[C@H]1[C@H](O[C@@H]2OC(CO)[C@@H](O)[C@H](O)C2OC(=O)c2c(O)cc(O)cc2-c2cccc(O)c2)OC=C2C(=O)OCC[C@H]21", "note": "(stereo not given in full)", "growth": "93.8%"}, {"smiles": "CN1CCN(c2ccc(Nc3nc(NCCNC(=O)c4ccc(C(F)(F)F)cc4)c4sccc4n3)cc2)CC1", "growth": "59.7%"}, {"smiles": "COc1cnc2c(c1)C(=O)c1c-2n(CCCNC(C)C)c(=O)c2cc(OC)c(OC)cc12", "growth": "92.6%"}, {"smiles": "Nc1nnc(-c2c[nH]c3ccc(F)cc23)c(-c2c[nH]c3ncccc23)n1", "growth": "65.1%"}, {"smiles": "CO[C@@H]1CSSC1Cn1nc(-c2ccc(Oc3ccccc3)cc2)c2c(N)ncnc21", "note": "(stereo not given in full)", "growth": "25.3%"}, {"smiles": "Brc1ccc(/C=C/c2n(Cc3ccc4ccccc4c3)c3ccccc3[n+]2Cc2ccc3ccccc3c2)cc1", "growth": "-81.6% (active)"}, {"smiles": "O=C(/C=C/Nc1ccc(F)cc1F)c1ccc2c(c1)Nc1ccccc1S2", "growth": "74.2%"}, {"smiles": "Clc1cccc(N/N=C/c2c[nH]c3ccccc23)n1", "growth": "32.4%"}, {"smiles": "COc1ccc(-c2nc(Nc3ccccc3S(N)(=O)=O)c3ccccc3n2)cc1", "growth": "65%"}, {"smiles": "Cc1noc2c(Cc3ccc([N+](=O)[O-])cc3)nn(CC(=O)N/N=C/c3ccc(Cl)cc3)c(=O)c12", "growth": "79.8%"}, {"smiles": "C=C1CCC2C3(C)COC(c4cc(F)cc(F)c4)OC3CCC2(C)C1C/C=C1/C(=O)OCC1O", "note": "(stereo not given)", "growth": "-42.8% (active)"}, {"smiles": "O=C1Nc2ccc(Cl)cc2/C1=C/c1cccc(OCc2ccccc2)c1", "growth": "19.4%"}, {"smiles": "Cc1ccc(C(=O)NNC(=O)CSc2nc3ccccc3c(=O)[nH]2)cc1", "growth": "97.2%"}, {"smiles": "COc1ccc2ncc(C#Cc3cncc(C(=O)Nc4ccc(CN5CCN(C)CC5)c(C(F)(F)F)c4)c3)n2n1", "growth": "-99.7% (active)"}, {"smiles": "COc1cnc2c(c1)C(=O)c1c-2n(CCCNCCO)c(=O)c2cc(OC)c(OC)cc12", "growth": "87.9%"}, {"smiles": "CC1(C)CC[C@]23CC[C@]4(C)[C@H](CC[C@@H]5[C@@]6(C)CC[C@H](N)C(C)(C)[C@@H]6CC[C@]54C)[C@H]2[C@H]1OC3=O", "growth": "-95.4% (active)"}, {"smiles": "O=C1NC(=NC23CC4CC(CC(C4)C2)C3)N/C1=C\\c1ccc2ncoc2c1", "growth": "-14% (active)"}, {"smiles": "C/C(=N\\N=C\\c1ccc(Cl)c([N+](=O)[O-])c1)c1ccc2c(c1)Nc1ccccc1S2", "growth": "48%"}, {"smiles": "O=c1[nH][nH]c(Nc2ccccc2)c1N=Nc1ccc(F)cc1", "growth": "72.1%"}, {"smiles": "NS(=O)(=O)c1ccc(NC(=O)CSc2ccc(-c3ccc(Cl)cc3)nn2)c(Br)c1", "growth": "47.4%"}, {"smiles": "Cn1cc(/C=N/Nc2cccc(Cl)n2)c2ccccc21", "growth": "57.9%"}, {"smiles": "O=C(CNc1nc(-c2ccccc2)cs1)Nc1cccc(Cl)c1", "growth": "13.6%"}, {"smiles": "O=c1[nH]c2ccccc2cc1CSc1ccc(Nc2nccc(-c3ccc4c(c3)OCO4)n2)cc1", "growth": "94.2%"}, {"smiles": "COc1ccc2[nH]c(O)c(N=NC(=O)COc3ccc(NC(=O)Nc4ccc(Cl)c(Cl)c4)cc3)c2c1", "growth": "31.9%"}, {"smiles": "COc1ccc2[nH]c(=O)c(CSc3nccc(-c4ccc(Cl)cc4)n3)cc2c1", "growth": "7.4% (active)"}, {"smiles": "CC(=O)Nc1ccc(-c2cn(-c3cccc(C(=O)Nc4cc(CN5CCOCC5)cc(C(F)(F)F)c4)c3)nn2)cn1", "growth": "-88.1% (active)"}, {"smiles": "COc1ccccc1[C@H]1C(C(=O)c2ccc(O)cc2)C2(N[C@@H]1c1ccccc1)C(=O)Nc1ccc(Br)cc12", "note": "(stereo not given in full)", "growth": "30%"}, {"smiles": "Cc1ccc(-c2nc(Nc3ccc(C)c(S(N)(=O)=O)c3)c3ccccc3n2)cc1", "growth": "81.1%"}, {"smiles": "CC(=O)c1cc(C(=O)N2c3ccccc3Sc3ccccc32)n2ccc(C)cc12", "growth": "53.1%"}, {"smiles": "C=C1CCC2C3(C)COC(c4c(F)cccc4F)OC3CCC2(C)C1C/C=C1/C(=O)OCC1O", "note": "(stereo not given)", "growth": "3.87% (active)"}, {"smiles": "O=S(=O)(Nc1ncccn1)c1ccc(-n2c(-c3ccc(Br)cc3)nc(-c3ccccc3)c2-c2ccccc2)cc1", "growth": "16.1%"}, {"smiles": "C[C@H]1[C@H](C)CC[C@]2(COC(=O)CCC(=O)NCC#CCN3CCNCC3)CC[C@]3(C)C(=CC[C@@H]4[C@@]5(C)CCCNC(C)(C)[C@@H]5CC[C@]43C)[C@H]12", "growth": "73.4%"}, {"smiles": "C=C1CCC2C3(C)COC(c4cccc(F)c4)OC3CCC2(C)C1CC(O)C1=CCOC1=O", "note": "(stereo not given)", "growth": "87.9%"}, {"smiles": "O=C(c1ccccc1)n1ccc(-c2cc3cc(Br)ccc3oc2=O)n1", "growth": "-1.71% (active)"}, {"smiles": "N#Cc1ccc(NC(=O)CSc2ccc(-c3ccc(Br)cc3)nn2)cc1", "growth": "72.4%"}, {"smiles": "Nc1nc(-c2ccccc2)cc(-c2cc3ccccc3nc2Cl)n1", "growth": "80.1%"}, {"smiles": "NC(=Nc1ccc(OCCCCCCCCn2ccnn2)cc1)c1ccccc1", "growth": "42.7%"}]}]}
